Source: PubChem BioAssay
In the library only some 18% were active in any assay of this set; here they are far more common.
TDP1 cell CPT – growth inhibition of DT40 Tdp1-/-;hTDP1 cells with camptothecin (screen for TDP1 inhibitors) | chicken DT40 Tdp1-/-;hTDP1 cells + 20 nM CPT, ATP luminescence, 48 h | Potency, µM (titrated, usually from 46.2 µM), without a hit: top-dose activity change, negative = growth inhibition, most hits filed as inhibitors | 12% of 420,000 active | AID 686979; note: nearly all actives have a fitted effect of over 55% in size
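Chicken DT40 Tdp1-/- cells complemented with human TDP1, 400 cells/well, exposed to compounds plus 20 nM camptothecin for at least 48 h at 37 C; viability read as ATP content by CellTiter-Glo luminescence.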
PLK1 PBD block – inhibitors of human PLK1 polo-box domain binding; P53350; Plk1 PBD binding of FITC phosphopeptide, fluorescence polarization; Potency, µM, without a hit: max response, negative = inhibition, most hits filed as inhibitors; 2.8% of 360,000 active; AID 720504; note: series mostly up to about 57 µM; nearly all actives have a fitted effect of over 65% in size
VDR inhibitor – inhibitors of human vitamin D receptor. Potency, µM, for the others: max response, negative = inhibition, hits mostly inhibitors. VDR-SRC2-3 peptide fluorescence polarization, 2 h. 0.93% of 400,000 active. P11473
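The screen uses fluorescence polarization to detect compounds that interfere with recruitment of the SRC2-3 coactivator peptide to VDR; plates are read after 2 h at room temperature.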
KAT2A inh – inhibitors of human GCN5L2 histone acetyltransferase. Q92830. GCN5L2 HAT assay, ThioGlo1 CoA-SH fluorescence. Potency, µM (doses to about 58.9 µM), for inactives: at the top dose activity change, negative = inhibition, hits mostly inhibitors. 0.21% of 390,000 active
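GCN5L2 (20nM final) in 50mM HEPES, 0.1mM EDTA pH 7.5, 0.01% Tween-20 was preincubated 15 min at room temperature with compound, then given ThioGlo1 (50uM), H3(1-25) peptide (75uM) and acetyl-CoA (70uM); CoA-thiol fluorescence (Ex340/Em540) was read at 0 and 20 min.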
TDP1 block – inhibitors of human tyrosyl-DNA phosphodiesterase TDP1 | recombinant TDP1, AlphaScreen DNA substrate cleavage | 0.28% of 350,000 active | Potency, µM (titrated, usually from 130 µM), inactives show at the top dose activity change, negative = inhibition, hits mostly inhibitors; note: nearly all actives have a fitted effect of over 40% in size
Target sequence (Q9NUW8 whole entry, looked up): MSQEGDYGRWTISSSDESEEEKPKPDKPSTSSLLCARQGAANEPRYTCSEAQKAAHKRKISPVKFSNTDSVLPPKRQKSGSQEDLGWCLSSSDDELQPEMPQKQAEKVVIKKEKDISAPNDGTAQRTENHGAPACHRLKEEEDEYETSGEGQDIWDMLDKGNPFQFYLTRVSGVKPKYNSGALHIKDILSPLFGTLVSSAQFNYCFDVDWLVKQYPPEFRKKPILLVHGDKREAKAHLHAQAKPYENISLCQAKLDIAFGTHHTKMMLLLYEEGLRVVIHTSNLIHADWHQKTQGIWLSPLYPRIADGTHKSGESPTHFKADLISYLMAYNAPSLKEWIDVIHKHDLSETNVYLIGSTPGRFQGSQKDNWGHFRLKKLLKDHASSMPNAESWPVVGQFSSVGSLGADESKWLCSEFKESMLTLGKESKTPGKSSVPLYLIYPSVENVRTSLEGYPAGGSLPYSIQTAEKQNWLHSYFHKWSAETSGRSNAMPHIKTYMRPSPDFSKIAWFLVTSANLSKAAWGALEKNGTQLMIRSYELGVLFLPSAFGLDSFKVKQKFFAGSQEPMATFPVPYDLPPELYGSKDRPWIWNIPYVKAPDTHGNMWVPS
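E. coli-derived human Tdp1, 1 nM final. Cpd preinc 15 min RT; substrate 15 nM final, 5 min RT; AS bead mix 10 ug/ml final, 10 min RT. Signal loss = tyrosine-FITC cleavage. No-enzyme wells = max signal.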
DT40 TDP1 no CPT – qHTS for Inhibitors of human tyrosyl-DNA phosphodiesterase 1 (TDP1): qHTS in cells in absence of CPT. 15% of 420,000 active. AID 686978, 2013. DT40 Tdp1-/- hTDP1 cells, no CPT, ATP luminescence, 48 h. Potency, µM (titrated, usually from 46.2 µM), inactives show at the top dose activity change, negative = growth inhibition, usual class: inhibitors; note: nearly all actives have a fitted effect of over 55% in size
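A cellular qHTS used chicken DT40 cells lacking endogenous Tdp1 but carrying stably transfected human TDP1. Compounds were applied without camptothecin, and cell growth kinetics were judged by ATP-dependent luminescence after ≥48 hr.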
Starred values were filed as active, the others as inactive; ? = inconclusive; . = no result given; ! = not confirmed by another sample; [ ] = dose if it differs, or a comment. Calls come from the whole dose curve; as a rule, active = well fitted curve in the direction sought with a large enough effect; inconclusive = small, poorly fitted or top-dose-only effect, or another doubt; inactive = no such curve, though single readings can be large; an effect the other way counts as inactive or inconclusive. % is set by controls: 0 for no effect and ±100 for the full control effect; potency is the fitted concentration of half-maximal effect.

SMILES	TDP1 cell CPT	PLK1 PBD block	VDR inhibitor	KAT2A inh	TDP1 block	DT40 TDP1 no CPT
O=C(NCCCN1CCN(c2ccccc2F)CC1)c1ccc2nc(Cc3ccccc3)oc2c1	?	.	9.6%	-0.4%	6.5%	25.9µM*
O=C(Cc1cccc(C(F)(F)F)c1)Nc1ccccc1	?	23.8µM*	-2.4%	-6.6%	-3.6%	?
N#Cc1nc(Nc2ccc3ccccc3c2)nc(NC2CCCC2)n1	.	.	.	.	0.1%	.
COC(=O)C[C@H]1C=C[C@@H](C(C(=O)OC)C(=O)OC)CN1C(C)=O	7.2%	-15.8%	-13.4%	.	.	-14.5%
CCOc1ccc(-n2c(SCC(=O)NC3CCCCC3)nc3c([nH]c4ccccc43)c2=O)cc1	?	.	10.9%	2.9%	6.6%	?
CO[C@H]1C[C@@H]2CC[C@@H](C)[C@@](O)(O2)C(=O)C(=O)N2CCCC[C@H]2C(=O)O[C@H]([C@H](C)C[C@@H]2CC[C@@H](O)[C@H](OC)C2)CC(=O)[C@H](C)C=C(C)[C@@H](O)[C@@H](OC)C(=O)[C@H](C)C[C@H](C)C=CC=CC=C1C	.	.	.	-12.1%	.	.
Cc1ncc(COC(=O)C(C)C)c2cc(C(=O)Nc3ccccc3C(F)(F)F)c(=O)oc12	-13.3%	.	3.1%	6.1%	3.8%	-15.7%
COc1cccc(-c2cnc3c(NC(C)=O)cc(-c4ccc(OC)c(OC)c4)cn23)c1	10.3µM*	-28.2%	.	.	.	14.6µM*
CCCCNC(=O)N(O)C1N(/N=C/c2ccco2)C(=S)SC1(C)C (stereo unspecified)	-5.8%	2.3%	0.8%	-5.8%	0.4%[56.1 µM]	16.5%
Clc1cccc(-c2nnc(-c3ccccc3)o2)c1	16.4µM*	-12.2%	-5.9%	-4.0%	2.3%	23.1µM*
Cn1nc(C(=O)Nc2cc(F)ccc2F)c2c1-c1ccccc1SC2	-25.0%	.	6.4%	-1.6%	-2.9%	?
O=C(c1ccc2c(=O)n(C3CCCC3)c(=S)[nH]c2c1)N1CCc2ccccc21	11.6µM*	-13.6%	-5.1%	5.2%	1.0%	20.6µM*
COc1ccc(S(=O)(=O)N(C)C)cc1NC(=O)c1ccc(OCC(=O)N2CCOCC2)c(OC)c1	2.0%	-0.8%	-4.9%	2.7%	0.3%[0.505 µM]	7.9%
N#Cc1cc([N+](=O)[O-])c2sc(C(N)=O)[n+]([O-])c2c1	.	.	5.3%	-0.2%	.	.
COc1cc(NC(=O)Nc2nc(C(N)CCc3ccccc3)cs2)cc(OC)c1OC (stereo unspecified)	?	-10.2%	.	.	.	7.31µM*
O=[N+]([O-])c1ccc(C(=S)N2CCN(Cc3ccccc3)CC2)cc1	?	-12.3%	-1.0%	5.3%	8.3%	?
CC(=O)c1ccc(OCC(=O)Nc2cccc(S(=O)(=O)N3CCCC3)c2)cc1	8.2µM*	-13.1%	-3.7%	1.8%	3.2%	9.2µM*
COc1ccc(CN2CCc3c(c(=O)n4ncc(C(=O)N5CCN(c6ccccc6F)CC5)c4n3C)C2)cc1	18.4µM*	.	15.3%	-22.1%	1.8%	8.2µM*
CCOC1=C2CN(S(=O)(=O)c3ccc(C)cc3)C(c3ccc(CC)cc3)CC2N(S(=O)(=O)c2ccc(C)cc2)C(c2ccc(CC)cc2)C1 (stereo unspecified)	3.66µM*	-3.9%	.	.	.	2.06µM*
O=C(Nc1ccccc1C(=O)O)c1cc(S(=O)(=O)N2CCCCC2)c(Cl)cc1Cl	23.1µM*	-10.5%	0.6%	-6.3%	6.7%	11.6µM*
O=C(CSC1=NCCN1)NC(c1ccccc1)c1ccccc1	?	-24.6%	-16.4%	-6.7%	2.7%	20.6µM*
COc1ccc(C(=O)Nc2nnc(-c3cccs3)s2)cc1	10.3µM*	-6.1%	10.8%	0.3%	5.6%	11.6µM*
O=C(N/N=C/c1ccccn1)c1ccc(N/N=C/c2ccccn2)cc1	0.7%	0.7%	28.4%	-9.6%	5.9%	1.5%
COc1ccc(OC)c(NC(=O)c2c3c(nc4ccccc24)CCC3)c1	?	-7.1%	11.3%	-10.1%	5.9%	-29.3%
Cc1ccc(C(=O)N/N=C\c2ccccn2)cn1	-2.6%	-6.4%	-10.5%	-9.3%	2.4%	-15.5%
SMILES	TDP1 cell CPT	PLK1 PBD block	VDR inhibitor	KAT2A inh	TDP1 block	DT40 TDP1 no CPT
O=C(Cn1c(=O)n(Cc2ccc(Cl)cc2)c(=O)c2cccnc21)Nc1ccccc1C(F)(F)F	?	.	-2.9%	1.0%	0.0%	?
Cc1ccc2nc(NC(=O)c3ccc(OCC4CCCO4)cc3)sc2c1 (stereo unspecified)	13µM*	4.1%	4.5%	-2.5%	3.2%	14.6µM*
O=CNc1cc(-c2ccccc2Oc2ccccc2)cn2c(-c3ccc(F)cc3)cnc12	?	-8.4%	.	.	.	10.3µM*
O=C(C[C@@H]1C/C=C\C[C@H](NC(=O)OCC2c3ccccc3-c3ccccc32)C(=O)OC[C@H]2CCCN2C1=O)N[C@@H](CO)Cc1ccccc1	4.61µM*	-3.6%	-2.6%	-10.1%	2.9%	4.61µM*
COc1ccc(Cl)cc1-n1nnc(-c2nc(-c3ccc4c(c3)OCO4)no2)c1C	1.2%	.	-0.4%	3.8%	0.0%	-8.2%
CCOc1ccc(CCNc2nc3c(c(=O)n(C)c(=O)n3C)n2CC)cc1OCC	15.8µM*	-5.7%	-8.8%	-5.3%	0.0%	14.1µM*
Cc1sc(NC(=O)CN(Cc2ccccc2)C(=O)C2CC2)c(C(N)=O)c1C	8.2µM*	-4.7%	9.3%	0.2%	0.0%	4.61µM*
COc1ccc(NC(=O)Nc2cccc(OCc3cc(=O)n4cccc(C)c4n3)c2)c(OC)c1	?	.	10.3%	-4.3%	-2.7%	13µM*
COc1cccc(CNC(=O)c2sc3ncccc3c2-n2c(C)ccc2C)c1OC	10.3µM*	.	15.7%	-4.4%	6.5%	13µM*
CN(C)S(=O)(=O)Oc1cccc(C(=O)Nc2ccc(Cl)cc2)c1	8.2µM*	1.8%	-15.5%	-1.7%	2.0%	11.6µM*
CC1(C)C(=O)C=C[C@@]2(C)C1C=C[C@@]1(C)C2CC[C@@]2(C)C(c3ccoc3)OC(=O)C3OC312 (stereo partly specified)	16.4µM*	.	3.55µM*	-18.0%	7.7%	11.6µM*
Cc1nn(C)c2c1c(C(F)(F)F)cc(=O)n2C(C)C(=O)N1CCN(c2ccccc2)CC1 (stereo unspecified)	23.1µM*	.	27.2%	0.0%	7.1%	?
O=C(O)c1cc(O)c2c(c1)[C@@H]([C@H]1c3cc(C(=O)O)cc(O)c3C(=O)c3c(O[C@@H]4O[C@H](CO)[C@@H](O)[C@H](O)[C@H]4O)cccc31)c1cccc(O[C@@H]3O[C@H](CO)[C@@H](O)[C@H](O)[C@H]3O)c1C2=O	6.51µM*	2.67µM*	-20.1%	0.631µM*	.	?
CN(C)c1ccc(/C=C/c2ccnc3ccccc23)cc1O	11.2µM*	.	.	.	.	10µM*
COc1cc(-c2nc(C(N)=O)c3c(n2)n(-c2cccc(C)c2)c(=O)n3C)cc(OC)c1OC	.	.	-1.4%	1.1%	0.6%	.
